ST2 inh: IL1RL1 inhibition | AlphaLISA ST2-Fc/biotin-IL-33 interaction, 1 h | inhibition, % for hits at 17 µM | 78,000 compounds, 2.3% hits; in the data active = inhibition above about 30%
Target sequence (Q01638 whole entry, looked up): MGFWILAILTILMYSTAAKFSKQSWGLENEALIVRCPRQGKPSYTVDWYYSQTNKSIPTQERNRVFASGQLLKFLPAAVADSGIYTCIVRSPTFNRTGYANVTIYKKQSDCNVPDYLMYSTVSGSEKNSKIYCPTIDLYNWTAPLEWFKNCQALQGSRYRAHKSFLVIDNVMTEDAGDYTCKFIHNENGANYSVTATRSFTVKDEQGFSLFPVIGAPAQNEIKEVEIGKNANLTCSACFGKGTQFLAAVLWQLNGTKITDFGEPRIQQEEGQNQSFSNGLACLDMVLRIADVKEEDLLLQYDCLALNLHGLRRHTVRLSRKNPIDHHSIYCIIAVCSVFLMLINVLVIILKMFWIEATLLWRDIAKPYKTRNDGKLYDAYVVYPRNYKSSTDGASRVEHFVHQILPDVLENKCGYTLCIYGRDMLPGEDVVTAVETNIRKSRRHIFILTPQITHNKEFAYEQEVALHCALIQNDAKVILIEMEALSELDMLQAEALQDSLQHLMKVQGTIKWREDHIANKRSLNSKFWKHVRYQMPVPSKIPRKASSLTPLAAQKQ
Numbers stand for hits; 0 = inactive; ! = not confirmed by another sample. Shown is part of a subset that was picked to be rich in hits.

SMILES	ST2 inh
CC1=CC(=O)C(C(C)C)=C/C1=N\Oc1c([N+](=O)[O-])cc(Cl)cc1[N+](=O)[O-]	62%
O=C(O)/C(=C/c1ccc2c(c1)OCO2)NC(=O)c1ccccc1Br	0
Cc1ccc(S(=O)(=O)Cc2noc([C@@H]3C[C@@H](O)CN3Cc3ccc(S(C)(=O)=O)cc3)n2)cc1	0
Cc1nc(SCC(N)=O)c2c(=O)n(C)c(=O)n(C)c2n1	0
Cc1cc(C)cc(N=Cc2ccc(OC3CSC3)cc2)c1	0
Cc1ccc(N=Cc2cc(Br)cc(Cl)c2O)c(N)c1	0
COC(=O)c1c[nH]n2c(=O)c(Cc3ccc(C)cc3)c(C)nc12	0
O=C(Nn1cnnc1)c1ccc(C(=O)Nn2cnnc2)cc1	0
CC(C)CN1CC(C(=O)N(C)Cc2cc(-c3ccncc3)no2)CC1=O (stereo unspecified)	0
CCN1CCCC1CNC(=O)C1c2cc(OC)c(OC)cc2C(=O)N(C)C1c1ccccc1F (stereo unspecified)	0
Cc1[nH]c2ccc(CNC(=O)c3ccc4c(c3)N(C)C(=O)CO4)cc2c1C	0
CN1C(=O)[C@@H]2C=C[C@H]1C1C(=O)N(c3ccc(Br)cc3)C(=O)C12 (stereo partly specified)	0
COc1cc(C2=N/C(=C\C=C\c3ccccc3)C(=O)O2)cc(OC)c1OC	30.0%
COc1ccc(C2SCCN2S(=O)(=O)c2ccc(F)cc2)cc1Br (stereo unspecified)	0
COc1ccc(OC)c(/C=C2\SC(c3ccccc3)=NC2=O)c1	51%
Cc1ccc(N2CCCS2(=O)=O)cc1NC(=O)c1ccccc1Br	0
CC(C)[C@@H](C)n1c(CCc2ccccc2)n[nH]c1=O	0
CCC1(C)Cc2c(sc3nc(SC)n(-c4ccc(OC)cc4)c(=O)c23)CO1 (stereo unspecified)	0
CC(C)C(C(=O)Nc1ccc([N+](=O)[O-])cc1)N1C(=O)c2ccccc2C1=O (stereo unspecified)	0
O=C(NC1CCCCC1)C(NS(=O)(=O)c1cccs1)c1ccccc1 (stereo unspecified)	0
O=C(N[C@H]1C[C@H]2C(=O)NC[C@@H](CCC(=O)N3CCN(c4ccccn4)CC3)N2C1)C1CC1	0
O=C(O)CC1(c2ccccc2)C(=O)c2ccccc2C1=O	0
CCOc1ccc(/C=C2\N=C(c3cccc(F)c3)OC2=O)cc1OC	0
CCOc1ccc2oc(-c3ccccc3)c(C(=O)O)c2c1	0
CCc1ccc(C2CC(c3cccc(OC)c3)n3ncnc3N2)cc1 (stereo unspecified)	0
SMILES	ST2 inh
Cc1ccc(-n2c(C)nc(=O)c(-c3ccccc3)c2C)cc1	0
O=[N+]([O-])c1ccc(CN2CCN(c3ncccn3)CC2)s1	0
O=[N+]([O-])c1ccc(S(=O)(=O)n2nnc3ccccc32)cc1	0
COc1ccc(S(=O)(=O)Nc2ccc(NC(C)=O)cc2)cc1	0
CCOC(=O)Cn1c(=O)oc2cc(Cl)ccc21	0
Cc1sc2ncn(CC(=O)NCCCC(=O)Nc3ccc4c(c3)OCO4)c(=O)c2c1C	0
Cc1ccc(S(=O)(=O)Cc2noc([C@@H]3C[C@@H](O)CN3Cc3ccccc3[N+](=O)[O-])n2)cc1	31%
Cc1ccc(NC(=O)c2ccccc2C)cc1OCc1cc(=O)n2cccc(C)c2n1	33.0%
O=c1oc(/C=C/c2cccs2)nc2sc3c(c12)CCCC3	0
COc1ccc(N=Cc2ccc(Oc3ccc([N+](=O)[O-])cc3[N+](=O)[O-])c(OC)c2)cc1	34.0%
O=C1C(=Nc2cccc(F)c2)c2ccccc2N1CN1CCN(c2ccccc2)CC1	0
O=C(c1cnc(N2CCN(c3ccccn3)CC2)c2ccccc12)N1CCN(c2ccccn2)CC1	0
CCOC(=O)c1c(C)n(C)c2ccc(OC(=O)c3ccc(OC)c(OC)c3)cc12	0
COc1ccc(OC)c(CN2CCCN(C)CC2)c1	0
COCCNC(=S)N[C@H]1C[C@H]2C(=O)NC[C@@H](CCC(=O)N3CCN(c4ccccn4)CC3)N2C1	0
COc1cc(C)ccc1OCCCOc1ccc(C=O)cc1	0
CCN(CC)C(=O)c1ccc([N+](=O)[O-])o1	0
CCc1ccc(CN2CCCC(CNC(=O)c3ccncn3)C2)nc1 (stereo unspecified)	0
COc1ccc2cc3cc(C(=O)NCc4ccc(F)cc4)sc3nc2c1	31.0%
Cc1ccc(N2CC(=O)Nc3ccccc3S2(=O)=O)cc1C	0
CCN(CC)c1ccc(NC(=O)c2ccccc2Br)c(C)c1	0
Cc1ccc(C(O)=C2C(=O)C(=O)N(CCN3CCOCC3)C2c2ccco2)cc1 (stereo unspecified)	0
Cc1cc(C)n(-c2ccc(C(F)(F)F)cc2[N+](=O)[O-])n1	0
O=C(CN(Cc1c(F)cccc1Cl)S(=O)(=O)c1ccc(Cl)cc1)N1CCOCC1	0
COc1ccc(C(C[N+](=O)[O-])Sc2ccccc2N)cc1 (stereo unspecified)	32%!
SMILES	ST2 inh
C=CCc1ccc(OCCOc2ccc(C=O)cc2OC)c(OC)c1	0
COc1ccc(/C=C2\C=C(c3ccc(Cl)cc3)OC2=O)c(C)c1	0
Cc1cc2c(c(=O)o1)C(c1ccccc1OCc1ccccc1Cl)C(C#N)=C(N)O2 (stereo unspecified)	0
CCOc1ccc(-c2csc(=Nc3ccccc3)n2CCN2CCOCC2)cc1	0
CN(Cc1cc2n(n1)CCCNC2)Cc1nc(-c2ccccn2)no1	0
Nc1[nH]nc2nc(N3CCCCC3)nc(-c3ccc4c(c3)OCO4)c12	0
O=C(CCCc1ccccc1)Nc1ccccc1-c1ccccc1	0
Cc1ccc(C(=O)c2c[nH]c3ccc(Br)cc3c2=O)cc1	33.0%
Cc1cc(N2CCC3(CC2)CNC(=O)C3)nc2cc(F)ccc12	0
Clc1ccccc1/C=C/C=Nc1ccc(N2CCOCC2)cc1	38%
COc1cccc(CCNC(=O)Cn2nnnc2CN2CCCCCC2)c1OC	0
CN1CCc2c(sc3c2C(=O)NC(c2cccc(OC(=O)c4ccccc4)c2)N3)C1 (stereo unspecified)	0
Cc1cc(C(=O)Nc2cc(Cl)ccc2O)no1	0
O=C1C2=C(Nc3[nH]n(-c4ccccc4)c(=O)c3C2c2ccc([N+](=O)[O-])cc2)c2ccccc21 (stereo unspecified)	47%
Cc1ccccc1N1CCN(Cc2ccc(Br)s2)CC1	0
O=C(CN1C(=O)/C(=C\c2ccc(C(F)(F)F)cc2)Sc2ccccc21)N1CCCC1	30%
Cc1cccc2oc(-c3cccc(N=Cc4cc([N+](=O)[O-])cc([N+](=O)[O-])c4O)c3)nc12	0
CCOc1ccc([N+](=O)[O-])cc1C1Nc2ccccc2-c2nnc(SC)nc2O1 (stereo unspecified)	0
Cc1cccc2oc(-c3cccc(N=Cc4ccc(O)cc4O)c3)nc12	0
CCOc1ccc(S(=O)(=O)Nc2ccc(OC(F)(F)F)cc2)c2cccnc12	0
C=CCN1C(=O)CSc2ccc(C(=O)NCCN(C)Cc3ccccc3)cc21	0
O=S(=O)(NCc1ccccc1Cl)c1ccccc1	0
Cc1nc2ccc3nc(NC(=O)c4cccc(Br)c4)sc3c2s1	0
Clc1ccc(-c2cn3ccccc3n2)cc1	0
O=C1C(Nc2ccccc2)=CC(c2ccccc2[N+](=O)[O-])N1c1ccccc1 (stereo unspecified)	30%
Cc1noc([C@@H]2C[C@H](NC(=O)c3ccco3)CN2C)n1	0
O=C(NC(c1ccccc1)c1ccccc1)C1COc2ccccc2O1 (stereo unspecified)	0
O=C1CC2(CCN(C(=O)CCc3ccc(-c4ccc(Cl)cc4)[nH]3)CC2)CN1	0
Cc1ccccc1-c1nc2cc(N=Cc3cc([N+](=O)[O-])c(O)c([N+](=O)[O-])c3O)ccc2o1	0
Cc1cc2nc(Cc3cccc(F)c3)c(=O)n(C)c2cc1C	0

Screening data: PubChem, Paczesny and Yang Labs, IUPUI and University of Michigan
